Data reported in PubChem BioAssay AID1159580 (chemical genetic matrix, 2015).
Values joined by “and” are separate entries in the source; they are usually repeats but may differ in a detail not shown here. Equal entries are not always repeated. About 2,000 (36%) of roughly 5,500 compounds were called active. Another 18% or so got no clear call; they are omitted. Rule as the data show it: active = normalized growth mostly below about 0.91 (no sharp cut-off); inconclusive = no clear call, values can overlap the other calls; inactive = mostly above about 0.92. Some of the results follow.

Experiment: chemical genetic growth profiling, strain panel (AID 1159580);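 also: tested at 20 µM; growth read once vehicle control cultures reached saturation at 30 °C; 1 = growth at the plate median or of vehicle wells; lower values mean less growth of the strain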
Conditions: S. cerevisiae deletion strains, growth OD

Measured: normalized growth

CC1(C)C(=O)[C@@H]2O[C@@H]2[C@@]2(C)C1C[C@@H](O)[C@]1(C)C2CC[C@@]2(C)[C@H](c3ccoc3)OC(=O)C3OC321 (stereo partly specified)
inactive: locus YAL021C, strain ccr4, active compounds read low 0.981 | locus YAL026C, strain drs2, active compounds read low 0.969 | locus YAL030W, strain snc1, active compounds read low 0.982 | locus YBL061C, strain skt5, active compounds read low 0.989 | locus YBR009C, strain hhf1, active compounds read low 1 | locus YBR021W, strain FUR4, active compounds read low 0.965 | locus YBR023C, strain chs3, active compounds read low 0.998 | locus YBR171W, strain sec66, active compounds read low 0.994 | locus YBR229C, strain ROT2, active compounds read low 1 | locus YBR231C, strain swc5, active compounds read low 0.995 | locus YBR279W, strain paf1, active compounds read low 0.987 | locus YCL011C, strain gbp2, active compounds read low 0.999 | locus YCL016C, strain dcc1, active compounds read low 0.997 | locus YCL029C, strain bik1, active compounds read low 0.988 | locus YCL061C, strain MRC1, active compounds read low 1.01 | locus YCL069W, strain vba3, active compounds read low 0.999 | locus YCR088W, strain abp1, active compounds read low 1 | locus YDL005C, strain med2, active compounds read low 0.987 | locus YDL035C, strain GPR1, active compounds read low 0.998 | locus YDL040C, strain nat1, active compounds read low 0.998 | locus YDL074C, strain BRE1, active compounds read low 0.972 | locus YDL101C, strain DUN1, active compounds read low 1 | locus YDL134C, strain PPH21, active compounds read low 0.989 | locus YDL185W, strain tfp1, active compounds read low 0.997 | locus YDL192W, strain arf1, active compounds read low 0.988 | locus YDR001C, strain nth1, active compounds read low 1 | locus YDR069C, strain doa4, active compounds read low 0.999 | locus YDR101C, strain arx1, active compounds read low 0.971 | locus YDR137W, strain rgp1, active compounds read low 1 | locus YDR150W, strain NUM1, active compounds read low 1 | locus YDR159W, strain sac3, active compounds read low 0.998 | locus YDR162C, strain NBP2, active compounds read low 1 | locus YDR195W, strain ref2 0.989 | locus YDR297W, strain sur2, active compounds read low 0.99 | locus YDR318W, strain mcm21, active compounds read low 0.974 | locus YDR334W, strain swr1, active compounds read low 0.989 | locus YDR335W, strain msn5, active compounds read low 0.987 | locus YDR388W, active compounds read low 0.991 | locus YDR392W, strain spt3, active compounds read low 0.984 | locus YDR502C, strain sam2, active compounds read low 0.957 | locus YEL003W, strain gim4, active compounds read low 1.01 | locus YEL037C, strain rad23, active compounds read low 0.988 | locus YEL061C, strain CIN8 (second series), active compounds read low 1 | locus YER015W, strain faa2, active compounds read low 0.996 | locus YER016W, strain bim1, active compounds read low 0.995 | locus YER110C, active compounds read low 0.976 | locus YER111C, strain swi4, active compounds read low 0.996 | locus YER155C, strain BEM2 (second series), active compounds read low 1 | locus YER155C, strain BEM2, active compounds read low 1 | locus YER167W, strain BCK2, active compounds read low 1.01 | locus YFR010W, strain ubp6, active compounds read low 1 | locus YGL078C, strain dbp3, active compounds read low 0.985 | locus YGL086W, strain mad1, active compounds read low 0.977 | locus YGL167C, strain pmr1, active compounds read low 1.01 | locus YGL173C, strain kem1, active compounds read low 1 | locus YGL227W, strain vid30, active compounds read low 1 | locus YGL240W, strain doc1, active compounds read low 1 | locus YGL248W, strain PDE1, active compounds read low 0.998 | locus YGL253W, strain hxk2, active compounds read low 1 | locus YGR135W, strain pre9, active compounds read low 0.952 | locus YGR229C, strain SMI1, active compounds read low 0.981 | locus YGR252W, strain gcn5, active compounds read low 0.845 | locus YHR013C, strain ard1, active compounds read low 0.993 | locus YHR027C, strain rpn1, active compounds read low 0.997 | locus YHR030C, strain SLT2, active compounds read low 1.02 and 0.977 | locus YHR079C, strain IRE1 (second series), active compounds read low 0.991 | locus YHR079C, strain IRE1, active compounds read low 0.986 | locus YHR094C, strain hxt1, active compounds read low 0.989 | locus YHR129C, strain ARP1, active compounds read low 1 | locus YHR142W, strain chs7, active compounds read low 0.993 | locus YHR200W, strain rpn10, active compounds read low 0.982 | locus YIL066C, strain RNR3, active compounds read low 1.01 | locus YIL073C, strain SPO22, active compounds read low 0.992 | locus YIL125W, strain kgd1, active compounds read low 0.992 | locus YIR030C, strain dcg1, active compounds read low 0.994 | locus YJL092W, strain hpr5, active compounds read low 1 | locus YJL095W, strain BCK1 (second series), active compounds read low 0.994 | locus YJL095W, strain BCK1, active compounds read low 0.982 and 0.983 | locus YJL115W, strain asf1, active compounds read low 0.989 | locus YJL129C, strain trk1, active compounds read low 0.985 | locus YJL134W, strain LCB3, active compounds read low 0.997 | locus YJL154C, strain vps35, active compounds read low 0.999 | locus YJL164C, strain tpk1, active compounds read low 0.981 | locus YJL166W, strain qcr8, active compounds read low 0.983 | locus YJL168C, strain set2, active compounds read low 0.985 | locus YJL187C, strain SWE1 (second series), active compounds read low 0.984
